From PubChem BioAssay come the findings set out here.

Assay [1] deals with TRPC4 beta (transient receptor potential cation channel C4), mouse. In words: TRPC4 cation channel opening, retest – cell-based, Fluo4 calcium, HEK293 TRPC4beta/mu-opioid, duplicates, 10 µM, confirmation (AID 2426;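 active = fluorescence ratio normalized to control raised more than 50% in primary screen plus both repeat runs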;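 as to activation: percent rise of integrated ratio over buffer wells lacking compound which define 0%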). The settings on record: Fluo4 calcium fluorescence, at 10 µM; stronger effect = higher value.
Assay [2] deals with transient receptor potential cation channel C4 beta (TRPC4), mouse. In words: TRPC4 cation channel opening, second retest – cell-based, second round, Fluo4, HEK293 TRPC4beta/mu-opioid, 1 µM, confirmation (AID 2461;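 active = primary screen active and over 50% activation in each of two duplicate runs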;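 as to activation: 0% = wells without test compound as baseline of integrated fluorescence ratio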). The note with it: Fluo4 calcium fluorescence, at 1 µM; stronger effect = higher value.
The test system of assay [3] is TRPC4 (transient receptor potential cation channel C4 beta), mouse. In words: potentiation of DAMGO EC20 TRPC4 response – cell-based, second round, Fluo-4, HEK293 TRPC4beta/mu-opioid, 1 µM, confirmation (AID 2554;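 active = primary screen hit whose fluorescence ratio, in both repeats, exceeds the weak agonist control mean by 3 SD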). The settings on record: DAMGO EC20, Fluo-4 calcium flux, at 1 µM; stronger effect = higher value.
In assay [4] the test system is TRPC4 beta (transient receptor potential cation channel C4), mouse. In words: potentiation of DAMGO EC20 TRPC4 response – cell-based, Fluo-4, HEK293 TRPC4beta/mu-opioid, confirmation (AID 2555;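 active = primary screen hit whose calcium fluorescence ratio, in both repeats, exceeds the weak agonist control mean by 3 SD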). The settings on record: DAMGO EC20, Fluo-4 calcium flux, at 10 µM; stronger effect = higher value.
The target of assay [5] is Short transient receptor potential channel 4 (Mus musculus) (UniProt Q9QUQ5). In words: blockers of DAMGO-evoked TRPC4 calcium flux – cell-based, Fluo4, HEK293 TRPC4beta/mu-opioid, confirmation (AID 2636;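 active = calcium signal cut by more than 3 SD below the full-agonist control yet still positive, in both repeats and the earlier primary screen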). The settings on record: at 10 µM; stronger effect = higher value.
For assay [6] the target is unchanged. In words: blockers of DAMGO-evoked TRPC4 calcium flux – cell-based, second round, Fluo4, HEK293 TRPC4beta/mu-opioid, 1 µM, confirmation (AID 2637;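 active = calcium signal ratio cut to more than 3 SD under the fully stimulated control mean yet still positive, in both repeats and the primary screen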). The note with it: at 1 µM; stronger effect = higher value.
The target is the same in assay [7]. In words: potentiation of DAMGO-evoked TRPC4 calcium signal – cell-based, HEK293 TRPC4/mu-opioid, Fluo-4 calcium, EC20 DAMGO, dose response (AID 434941;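 active = earlier screen potentiator hit that boosts the TRPC4 ion channel at some dose, with a dose response; inactive = no potentiation, no dose response, or not a prior hit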;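 also: calcium entry triggered by an EC20 dose of DAMGO at the co-expressed mu-opioid receptor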).
Assay [8] has the same target. In words: block of DAMGO-driven TRPC4 calcium entry – cell-based, HEK293 TRPC4/mu-opioid, Fluo-4 calcium, dose response (AID 434942;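 active = primary screen inhibitor hit that blocks the TRPC4 channel at some tested dose, yielding a dose curve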).
The target of assay [9] is Short transient receptor potential channel 6 (Mus musculus) (UniProt Q61143). In words: TRPC6 blockade by TRPC4 inhibitor hits – cell-based, HEK293, membrane potential dye, duplicate, selectivity assay for TRPC4 inhibitor project, confirmation (AID 434948;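 active = active in primary screen and both duplicates, each dropping signal beyond three positive-control SD with fluorescence still positive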). The note with it: HEK293 TRPC6, membrane potential dye fluorescence, at 10 µM, stimulated with maximal-effect acetylcholine; stronger effect = higher value.

For assay [10] the target is unchanged. In words: TRPC6 opening by TRPC4 activator hits – cell-based, HEK293, membrane potential dye, duplicate, selectivity assay for TRPC4 activator project, confirmation (AID 434950;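 active = membrane potential signal rise above negative control mean plus 3 SD in both duplicates, also active in the earlier TRPC4 screen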;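 as to activation: 0% = buffer only wells and 100% = acetylcholine maximal-effect wells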). The note with it: HEK293 TRPC6, membrane potential fluorescence, at 10 µM; activation: stronger effect = higher value; outcome: activation.
For assay [11] the target is unchanged. In words: positive modulators of mouse TRPC6 channel – HEK293 cells, membrane potential dye, duplicate, selectivity assay for TRPC4 potentiator project, confirmation (AID 434952;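 active = compound raising the membrane signal above positive-control mean plus 3 SD in both repeats, and a primary screen hit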). The settings on record: HEK293 TRPC6, membrane potential dye fluorescence, at 10 µM, maximal acetylcholine added after compound; stronger effect = higher value.
Assay [12] addresses Short transient receptor potential channel 4 (Mus musculus) (UniProt Q9QUQ5). In words: calcium flux activators in TRPC4/5HT1a cells, counter-screen for TRPC4 activator project, cell-based, second counter screen, HEK293 TRPC4/5HT1a, Fluo-4 (AID 434977;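 active = calcium signal rise above buffer-control mean plus 5 SD in both duplicates, and also a hit in the primary screen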;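 as to activation: plate controls were assay buffer for no effect and maximal serotonin response for full effect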). The settings on record: Fluo-4 calcium flux, at 10 µM; stronger effect = higher value.
Assay [13] is described as follows: serotonin-gated TRPC4 signal block – cell-based, second counter screen, HEK293 TRPC4/5HT1a, Fluo-4, counter-screen for TRPC4 inhibitor project, confirmation (AID 434978;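 active = primary screen active whose calcium signal fell more than 3 SD beyond the full-serotonin control mean in both duplicate plates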;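 also: serotonin given first at submaximal then at maximal dose after compound preincubation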). The note with it: Fluo-4 calcium flux, at 10 µM, serotonin added to trigger calcium flux; stronger effect = higher value.
For assay [14], the system named is TRPC4 (mouse), co-expressed with 5HT1a in HEK293. In words: enhancement of serotonin-evoked TRPC4 response – cell-based, second counter screen, HEK293 TRPC4/5HT1a, Fluo-4, counter-screen for TRPC4 potentiator project, confirmation (AID 434979;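 active = signal rise over 3 SD above mean of control wells given weak agonist, in both repeats and first screen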). The settings on record: Fluo-4 calcium flux, at 10 µM, serotonin added at its EC20 dose; stronger effect = higher value.
Assay [15] in a line: nonspecific calcium rise without TRPC4 – cell-based, HEK293 mu-opioid receptor line, counter-screen for TRPC4 activator project, confirmation (AID 449723).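 Also: counter screen cells carry the mu-opioid receptor alone and lack TRPC4.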 The settings on record: HEK293 mu-opioid cells, Fluo-4 calcium fluorescence, at 10 µM; stronger effect = higher value.
Assay [16] can be described thus: nonspecific potentiation of DAMGO calcium response – cell-based, HEK293 mu-opioid receptor line, counter-screen for TRPC4 allosteric potentiator project, confirmation (AID 449724;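 active = calcium signal rise more than 3 SD above the low-dose agonist control mean, in both duplicate plates and the primary screen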;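 also: HEK293 cells carrying mu-opioid receptor only with no TRPC4 channel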). The note with it: HEK293 mu-opioid receptor cells, Fluo-4 calcium flux, at 10 µM, compound added before EC20 DAMGO stimulus; stronger effect = higher value.

Values joined by “and” are separate entries in the source; they are usually repeats but may differ in a detail not shown here. Equal values may be shown once. For some assays here: Entries with a potency or affinity are not part of this list. Active and inactive are the calls of the source.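 The calls were made as follows, unless noted: active = hit in primary screen, with calcium signal over 5 SD above buffer well mean in both duplicates; inactive = the rest.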

Short transient receptor potential channel 4 (Mus musculus), sequence (Q9QUQ5 whole entry, looked up): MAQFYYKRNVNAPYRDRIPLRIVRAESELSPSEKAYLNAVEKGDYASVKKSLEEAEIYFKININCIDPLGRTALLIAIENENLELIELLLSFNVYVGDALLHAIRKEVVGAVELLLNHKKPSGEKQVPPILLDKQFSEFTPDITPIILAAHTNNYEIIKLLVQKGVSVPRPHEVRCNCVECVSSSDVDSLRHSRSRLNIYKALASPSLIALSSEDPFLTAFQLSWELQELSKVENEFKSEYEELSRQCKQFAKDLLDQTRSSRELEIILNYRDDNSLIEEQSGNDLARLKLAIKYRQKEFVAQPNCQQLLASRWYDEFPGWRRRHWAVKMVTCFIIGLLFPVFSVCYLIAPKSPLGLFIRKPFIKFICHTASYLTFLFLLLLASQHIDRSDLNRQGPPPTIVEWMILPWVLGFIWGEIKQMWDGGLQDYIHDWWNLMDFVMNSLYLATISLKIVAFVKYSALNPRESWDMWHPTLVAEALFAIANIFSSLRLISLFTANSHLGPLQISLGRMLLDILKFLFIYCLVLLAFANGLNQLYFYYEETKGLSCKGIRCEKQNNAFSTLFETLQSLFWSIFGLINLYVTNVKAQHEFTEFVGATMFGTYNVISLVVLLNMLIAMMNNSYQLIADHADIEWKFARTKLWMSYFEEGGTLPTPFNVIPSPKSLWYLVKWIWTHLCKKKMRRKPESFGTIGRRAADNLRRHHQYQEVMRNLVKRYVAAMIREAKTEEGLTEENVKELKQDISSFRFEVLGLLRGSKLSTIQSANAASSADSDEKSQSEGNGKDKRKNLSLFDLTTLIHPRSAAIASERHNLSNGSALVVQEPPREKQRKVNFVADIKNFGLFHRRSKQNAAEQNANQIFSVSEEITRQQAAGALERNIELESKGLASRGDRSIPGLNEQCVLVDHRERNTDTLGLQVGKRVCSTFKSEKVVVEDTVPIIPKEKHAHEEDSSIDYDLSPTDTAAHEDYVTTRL
Short transient receptor potential channel 6 (Mus musculus), sequence (Q61143 whole entry, looked up): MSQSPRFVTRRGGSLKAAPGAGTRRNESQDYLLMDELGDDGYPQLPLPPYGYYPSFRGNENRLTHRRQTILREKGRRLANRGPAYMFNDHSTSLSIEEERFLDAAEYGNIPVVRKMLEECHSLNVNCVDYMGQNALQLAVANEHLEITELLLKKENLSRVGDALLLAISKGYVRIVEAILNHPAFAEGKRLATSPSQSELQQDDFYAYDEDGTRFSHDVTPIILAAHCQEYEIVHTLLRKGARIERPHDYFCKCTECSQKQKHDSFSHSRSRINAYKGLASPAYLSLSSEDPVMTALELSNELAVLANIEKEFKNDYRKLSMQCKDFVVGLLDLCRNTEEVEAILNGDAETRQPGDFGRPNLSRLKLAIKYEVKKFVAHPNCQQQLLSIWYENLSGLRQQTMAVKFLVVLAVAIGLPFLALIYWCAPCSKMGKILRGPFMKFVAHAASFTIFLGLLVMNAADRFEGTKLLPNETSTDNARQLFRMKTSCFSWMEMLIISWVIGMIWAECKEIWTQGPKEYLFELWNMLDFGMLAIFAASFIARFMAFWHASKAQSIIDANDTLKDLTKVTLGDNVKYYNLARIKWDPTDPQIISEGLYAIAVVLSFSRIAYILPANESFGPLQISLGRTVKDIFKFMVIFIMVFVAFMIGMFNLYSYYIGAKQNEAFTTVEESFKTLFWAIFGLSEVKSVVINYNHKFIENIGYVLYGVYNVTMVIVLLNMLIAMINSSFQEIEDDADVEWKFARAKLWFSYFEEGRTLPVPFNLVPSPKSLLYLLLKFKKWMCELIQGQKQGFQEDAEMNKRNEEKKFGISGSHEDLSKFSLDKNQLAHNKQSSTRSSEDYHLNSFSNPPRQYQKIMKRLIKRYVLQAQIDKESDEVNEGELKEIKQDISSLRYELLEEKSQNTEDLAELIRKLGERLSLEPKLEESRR

For `COCCCn1c(N)c(-c2nc3ccccc3n2C)c2nc3ccccc3nc21`, the outcome in assay [1], in [2], in assay [3], in [4], in [5] and in [6] was inactive. The outcome in assay [7], in assay [8], in assay [9], in assay [11], in assay [13] and in assay [14] was inactive. The outcome in assay [16] was inactive. The activation in assay [10] was 137% (active); in assay [12] it was 27.5% (active); in assay [15] it was 16.7% (active).
On to `CC(=O)OCC[N+](C)(C)C`, for which the activation in [1] was 128% (active) and 146% (active); in assay [2], 81% (active) and 93% (active); in assay [10] it was 91.5% (active) and 116% (active); in [12], 110% (active) and 105% (active); in [15] it was 101% (active) and 102% (active). Besides, the result in [3], in [4], in [5], in [6], in [7] and in assay [8] was inactive. Also, the call in [9], in assay [11], in assay [13], in [14] and in assay [16] was inactive.
Regarding `NC(N)=NN=C1CCCCCCCCCCC1`, the activation is 95% (active) in assay [1], 32.5% (active) in assay [10], 32.2% (active) in assay [12] and 24.9% (active) in assay [15]. For the same molecule, the outcome in [2], in assay [3], in assay [4], in assay [5], in assay [6] and in assay [7] was inactive. The result in assay [8], in assay [9], in [11], in assay [13], in [14] and in assay [16] was inactive.
On to `CCN(Cc1ccccc1)S(=O)(=O)c1ccc(C(=O)N(CCCN(C)C)c2nc3c(F)cccc3s2)cc1`, for which the activation in [1] is 76% (active). Also, the outcome in [2], in assay [3], in assay [4], in assay [5], in assay [6] and in assay [7] was inactive. Further, the result in assay [8], in assay [9], in [10], in assay [11], in assay [12] and in assay [13] was inactive. In addition, the result in assay [14], in [15] and in assay [16] was inactive.
`Cn1c2ccccc2c(=O)c2c(=O)n(C3CCCCC3)c(-c3ccco3)nc21`: the result in [1], in assay [2], in assay [3], in [4], in assay [5] and in assay [6] was inactive. The outcome in assay [7], in assay [8], in [9], in [10], in assay [11] and in assay [12] was inactive. In addition, the result in [13], in assay [14] and in [16] was inactive. Besides, the activation in assay [15] was 68.6% (active).
For `CCc1cc(OCCN(C)C)ccc1Cl`, the activation in assay [1] is 93% (active); in [10], 39.5% (active); in assay [12], 19.9% (active). For the same molecule, the outcome in [2], in assay [4], in assay [5], in assay [6], in [7] and in assay [8] was inactive. Further, the molecule was called inactive in [9], in assay [11], in [13], in assay [15] and in assay [16]. The potentiation in [3] is 47% (active); in [14] it was 37.3% (active).
For `CC(CN1CCCC(C(N)=O)C1)c1ccccc1` (stereo unspecified), the activation is 147% (active) in assay [1], 65% (active) in assay [2], 30.5% (active) in assay [10] and 42% (active) in assay [12]. For the same molecule, the result in assay [3], in assay [4], in [5], in assay [6], in assay [7] and in assay [8] was inactive. The molecule was classed as inactive in [9], in assay [11], in assay [13], in assay [14], in [15] and in assay [16].
Consider `COc1ccc(C(CNC(=O)COc2ccccc2OC)N(C)C)cc1OC` (stereo unspecified), for which the activation is 133% (active) in assay [1] and 35% (active) in [10]. For the same molecule, the outcome in [2], in [3], in assay [4], in assay [5], in assay [6] and in [7] was inactive. The result in assay [8], in assay [9], in [11], in assay [12], in assay [13] and in assay [14] was inactive. For the same molecule, the result in assay [15] and in [16] was inactive.
Consider `NC1=NC2(CCN(Cc3ccccc3)CC2)n2c(nc3ccccc32)N1`, for which the activation in assay [1] was 54% (active). Further, the outcome in assay [2], in [3], in [4], in [5], in assay [6] and in [7] was inactive. Moreover, the result in assay [8], in [9], in assay [10], in [11], in assay [12] and in assay [13] was inactive. For the same molecule, the result in [14], in assay [15] and in assay [16] was inactive.
Consider `COC(=O)c1cc(N2CCNCC2)nc2ccccc12`, for which the result in [1], in assay [2], in assay [3], in assay [5], in [6] and in assay [7] was inactive. In addition, the result in assay [8], in [9], in assay [10], in assay [11], in assay [13] and in [15] was inactive. The result in [16] was inactive. The potentiation in [4] is 47% (active); in assay [14], 13.8% (active). The activation in assay [12] was 18.6% (active).
With `O=c1c(Cc2ccccc2)c(O)ccn1CCc1cnc[nH]1`, the results for the activation in assay [1] and in assay [12] were 134% (active) and 39.3% (active), respectively. Besides, the outcome in [2], in [3], in assay [4], in assay [5], in assay [6] and in assay [7] was inactive. For the same molecule, the result in assay [8], in [9], in [10], in [11], in assay [13] and in assay [14] was inactive. For the same molecule, the outcome in assay [15] and in assay [16] was inactive.
